For test [1], the target named is Glucocorticoid receptor (Homo sapiens) (UniProt P04150). As to the kind of experiment: ATG_GR_TRANS: Attagene TRANS-FACTORIAL HepG2 Assay for human Glucocorticoid Receptor (GR) (AID 2282978; active means hit-call score of the fitted dose curve at least 0.9, where 1 is the maximum;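 further: activators score as hits since higher reporter transcript over DMSO is fitted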). Particulars: HepG2 Attagene TRANS GR reporter, mRNA transcription. The method in brief:
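Transiently transfected HepG2 cells express chimeric NR-GAL4 proteins acting on GAL4-UAS reporter units. Compounds are applied for 24 h. mRNA induction over DMSO is measured by capillary electrophoresis.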

For test [2], the target named is Oxysterols receptor LXR-alpha (Homo sapiens) (UniProt Q13133). As to the kind of experiment: ATG_LXRa_TRANS: Attagene TRANS-FACTORIAL HepG2 Assay for human Liver X Receptor alpha (LXRa) (AID 2282980; active means hit-call score of the fitted dose curve at least 0.9, where 1 is the maximum). Particulars: HepG2 Attagene TRANS reporter, LXRa transactivation. Put shortly: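 HepG2 cells were transiently transfected with multiplexed reporter units driven by chimeric LXRa–GAL4 fusion proteins, then dosed for 24 h. Reporter mRNA was quantified by RT-PCR, fluorescent labelling and capillary electrophoresis; gain of signal fitted against DMSO baseline.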
Oxysterols receptor LXR-alpha (Homo sapiens), sequence (Q13133 whole entry, looked up, the tested form may be a part): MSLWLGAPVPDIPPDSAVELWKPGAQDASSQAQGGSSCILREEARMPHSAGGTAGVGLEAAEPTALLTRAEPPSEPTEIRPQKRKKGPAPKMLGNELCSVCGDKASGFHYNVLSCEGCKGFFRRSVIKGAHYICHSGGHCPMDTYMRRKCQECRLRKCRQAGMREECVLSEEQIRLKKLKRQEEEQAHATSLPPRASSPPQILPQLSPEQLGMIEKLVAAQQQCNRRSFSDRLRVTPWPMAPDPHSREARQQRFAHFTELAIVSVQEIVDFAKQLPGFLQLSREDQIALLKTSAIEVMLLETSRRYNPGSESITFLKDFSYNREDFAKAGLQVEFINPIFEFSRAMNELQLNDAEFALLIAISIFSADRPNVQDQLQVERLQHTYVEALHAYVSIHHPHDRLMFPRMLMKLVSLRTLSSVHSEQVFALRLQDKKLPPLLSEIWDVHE

Test [3] addresses Oxysterols receptor LXR-beta (Homo sapiens) (UniProt P55055). The experiment in a line: ATG_LXRb_TRANS: Attagene TRANS-FACTORIAL HepG2 Assay for human Liver X Receptor beta (LXRb) (AID 2282981; active means hit-call score of the fitted dose curve at least 0.9, where 1 is the maximum). The conditions noted are these: HepG2 Attagene TRANS GAL4-LXRb reporter, mRNA. The method in brief:
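Cells: HepG2, transiently transfected with GAL4-UAS reporter units plus LXRb-Gal4 fusion. Treatment: 24 h. Detection: reporter mRNA by RT-PCR, 6-FAM labelling, HpaI digestion, capillary electrophoresis.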

The target in test [4] is Hepatocyte nuclear factor 4-alpha (Homo sapiens) (UniProt P41235). The experiment in a line: ATG_HNF4a_TRANS: Attagene TRANS-FACTORIAL HepG2 Assay for human Hepatocyte Nuclear Factor 4 alpha (HNF4a) (AID 2282982; active means hit-call score of the fitted dose curve at least 0.9, where 1 is the maximum). The conditions noted are these: HepG2 HNF4a transactivation reporter, mRNA readout. Put shortly:
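Transfected HepG2 reporter cells are dosed for 24 h; reporter RNA is reverse-transcribed, amplified, fluorescently labelled and HpaI-digested before CE sizing. Positive-direction fit against DMSO.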

A short description of test [5]: ATG_M_32_TRANS: Attagene TRANS-FACTORIAL HepG2 Assay for M32 Transcription Factor (Internal Marker) (AID 2282984; active means hit-call score of the fitted dose curve at least 0.9, where 1 is the maximum). The conditions noted are these: HepG2 Attagene TRANS M32 internal marker reporter. The method in brief: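 Using transiently transfected HepG2 cells exposed to test chemicals for 24 h, reporter transcripts are converted to labelled cDNA fragments and quantified by capillary electrophoresis. DMSO defines the activity baseline.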

In test [6] the target is Transcriptional activator Myb (Homo sapiens) (UniProt P10242). As to the kind of experiment: ATG_Myb_CIS: Attagene CIS-FACTORIAL HepG2 Assay for human Myeloblastosis (Myb) Proto-Oncogene Transcription Factor (AID 2282986). The conditions noted are these: HepG2 Attagene CIS-FACTORIAL Myb reporter transcription; actives raise or lower the signal. Put shortly: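 Using HepG2 liver cells bearing transiently transfected cis-promoter reporter constructs, the assay measures induction or loss of reporter mRNA after 24 hours of dosing. Detection used fluorescently labeled RT-PCR products separated by capillary electrophoresis.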
Transcriptional activator Myb (Homo sapiens), sequence (P10242 whole entry, looked up): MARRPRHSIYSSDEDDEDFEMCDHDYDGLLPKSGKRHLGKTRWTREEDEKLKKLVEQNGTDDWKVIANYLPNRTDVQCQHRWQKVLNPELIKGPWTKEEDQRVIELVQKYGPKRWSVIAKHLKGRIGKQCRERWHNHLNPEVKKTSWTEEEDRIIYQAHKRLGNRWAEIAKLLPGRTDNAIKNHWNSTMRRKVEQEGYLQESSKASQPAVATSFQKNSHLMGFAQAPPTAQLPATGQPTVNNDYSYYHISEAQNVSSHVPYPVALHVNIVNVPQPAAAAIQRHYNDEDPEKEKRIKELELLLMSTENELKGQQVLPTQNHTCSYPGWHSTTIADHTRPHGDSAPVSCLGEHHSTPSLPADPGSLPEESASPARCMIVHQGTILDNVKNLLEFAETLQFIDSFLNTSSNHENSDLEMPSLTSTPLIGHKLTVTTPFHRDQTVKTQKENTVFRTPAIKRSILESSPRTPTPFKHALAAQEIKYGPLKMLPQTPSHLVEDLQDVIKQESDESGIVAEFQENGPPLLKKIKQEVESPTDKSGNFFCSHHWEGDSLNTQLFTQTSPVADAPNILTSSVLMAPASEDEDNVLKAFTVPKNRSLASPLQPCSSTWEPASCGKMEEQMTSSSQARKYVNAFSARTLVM

The target of test [7] is Nuclear respiratory factor 1 (Homo sapiens) (UniProt Q16656). As to the kind of experiment: ATG_NRF1_CIS: Attagene CIS-FACTORIAL HepG2 Assay for human Nuclear Respiratory Factor 1 (NRF1) Orphan Gene (AID 2282987). Particulars: HepG2 NRF1 cis-element reporter, Attagene multiplex; actives raise or lower the signal. The method in brief: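 Reporter mRNA induction or loss in HepG2 cells after 24 h dosing; cis-regulated reporter constructs report endogenous transcription-factor activity. Quantified by RT-PCR/capillary electrophoresis fluorescence, DMSO-referenced.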
Nuclear respiratory factor 1 (Homo sapiens), sequence (Q16656 whole entry, looked up): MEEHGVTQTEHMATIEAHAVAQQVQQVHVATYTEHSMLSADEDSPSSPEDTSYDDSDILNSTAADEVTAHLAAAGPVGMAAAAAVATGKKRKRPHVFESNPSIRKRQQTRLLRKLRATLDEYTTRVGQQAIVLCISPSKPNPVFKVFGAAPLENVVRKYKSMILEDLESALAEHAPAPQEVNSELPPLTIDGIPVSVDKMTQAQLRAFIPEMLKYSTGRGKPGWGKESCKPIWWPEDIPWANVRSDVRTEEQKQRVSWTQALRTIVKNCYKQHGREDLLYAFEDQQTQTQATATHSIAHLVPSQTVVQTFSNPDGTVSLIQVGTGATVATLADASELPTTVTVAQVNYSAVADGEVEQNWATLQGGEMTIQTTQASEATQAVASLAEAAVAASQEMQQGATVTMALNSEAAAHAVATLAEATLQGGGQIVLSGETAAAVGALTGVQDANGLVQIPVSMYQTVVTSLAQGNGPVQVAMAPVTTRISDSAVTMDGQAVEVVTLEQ

Test [8] concerns the target Myc proto-oncogene protein (Homo sapiens) (UniProt P01106). The experiment in a line: ATG_Myc_CIS: Attagene CIS-FACTORIAL HepG2 Assay for human Myelocytomatosis (Myc) Proto-Oncogene Transcription Factor (AID 2282990). The conditions noted are these: HepG2, Attagene cis-reporter transcription factor activity; actives raise or lower the signal. Put shortly: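 HepG2, transient MRTU transfection (cis promoters, endogenous TFs); 24 h dosing; TriZol RNA → oligo(dT) RT → PCR → 6-FAM primer extension → HpaI cut → CE. Bidirectional fit vs DMSO.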

Test [9] is described as follows: ATG_NF_kB_CIS: Attagene CIS-FACTORIAL HepG2 Assay for human Nuclear Factor Kappa B (NF-kB) (AID 2282991). Particulars: HepG2 Attagene cis-factorial NF-kB reporter mRNA; actives raise or lower the signal. The method in brief:
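DMSO served as negative control and baseline for bidirectional curve fitting. Transiently transfected HepG2 cells were dosed for 24 h, then reporter transcripts were measured by RT-PCR with capillary electrophoresis detection.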

The nature of test [10]: ATG_NRF2_ARE_CIS: Attagene CIS-FACTORIAL HepG2 Assay for human Nuclear Factor Erythroid 2 Related Factor 2 (NFR2) response to Antioxidant Response Elements (ARE) (AID 2282992).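 On AC50: reporter mRNA level measured by RT-PCR and capillary electrophoresis fluorescence.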 The conditions noted are these: HepG2 Attagene ARE/NRF2 reporter, transcription factor activity; actives raise or lower the signal. Put shortly:
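Multiplexed reporter mRNA profiling in HepG2 after a 24 h chemical exposure. Curves fitted in both directions relative to DMSO negative control.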

The nature of test [11]: ATG_Oct_MLP_CIS: Attagene CIS-FACTORIAL HepG2 Assay for human Octamer-Binding Transcription Factor (Oct) (AID 2282993). Particulars: HepG2 Attagene cis-factorial Oct reporter, mRNA; actives raise or lower the signal. Put shortly: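 Using HepG2 cells bearing transfected cis-reporter constructs, mRNA induction was read after 24 h by fluorescent RT-PCR and capillary electrophoresis, with DMSO defining baseline for gain- or loss-of-signal fits.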

The target of test [12] is Cellular tumor antigen p53 (Homo sapiens) (UniProt P04637). The experiment in a line: ATG_p53_CIS: Attagene CIS-FACTORIAL HepG2 Assay for human p53 Transcription Factor (AID 2282994). The conditions noted are these: HepG2 p53 cis-element reporter, Attagene mRNA; actives raise or lower the signal. Put shortly: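 Multiplexed reporter mRNA assay in human HepG2 liver cells; cis-regulated units report endogenous factor activity. Values come from bidirectional curve fitting against DMSO negative control after 24 h treatment.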
Cellular tumor antigen p53 (Homo sapiens), sequence (P04637 whole entry, looked up): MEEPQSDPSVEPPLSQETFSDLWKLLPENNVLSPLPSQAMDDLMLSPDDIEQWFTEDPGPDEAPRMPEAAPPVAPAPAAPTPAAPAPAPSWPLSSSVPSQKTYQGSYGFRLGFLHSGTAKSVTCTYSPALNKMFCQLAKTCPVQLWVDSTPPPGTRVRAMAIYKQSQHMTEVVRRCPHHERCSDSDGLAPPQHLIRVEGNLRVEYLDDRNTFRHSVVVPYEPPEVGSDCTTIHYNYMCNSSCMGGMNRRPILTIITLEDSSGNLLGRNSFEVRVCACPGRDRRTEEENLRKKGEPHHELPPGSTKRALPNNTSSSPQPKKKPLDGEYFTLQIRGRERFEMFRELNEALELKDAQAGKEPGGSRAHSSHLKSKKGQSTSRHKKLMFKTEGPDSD

Test [13] can be described thus: BSK_3C_TissueFactor: BioMAP Diversity Plus: 3C Assay for Tissue Factor Biomarker Activity (AID 2282997). Particulars: BioMAP 3C HUVEC, tissue factor biomarker readout; actives raise or lower the signal. Put shortly:
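Primary human umbilical vein endothelial cells in the 3C system were exposed to test chemical for 24 h, then Tissue Factor measured by ELISA. Activity was fitted bidirectionally against DMSO as negative control and baseline.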

The nature of test [14]: BSK_3C_uPAR: BioMAP Diversity Plus: 3C Assay for Urokinase-type plasminogen activator receptor (uPAR) Biomarker Activity (AID 2282998). The conditions noted are these: BioMAP 3C HUVEC, uPAR biomarker ELISA; actives raise or lower the signal. Put shortly: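 In this endothelial cell-based assay, human umbilical vein primary cells were treated with chemicals and harvested at 24 h. uPAR was quantified using ELISA, with gains or losses fitted relative to DMSO controls.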
On the technique in general: In an ELISA, binding on a coated surface is turned into a signal by an enzyme label.

For test [15], the target named is Bile acid receptor (Homo sapiens) (UniProt Q96RI1). The experiment in a line: ATG_FXR_TRANS: Attagene TRANS-FACTORIAL HepG2 Assay for Farnesoid X Receptor (FXR) (AID 2282979; active means hit-call score of the fitted dose curve at least 0.9, where 1 is the maximum;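 further: hits raise reporter mRNA above DMSO so AC50 marks FXR activation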). The conditions noted are these: HepG2 Attagene TRANS FXR-GAL4 reporter transcription. Put shortly:
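HepG2 cells transiently transfected with reporter constructs in which a chimeric FXR-GAL4 protein drives a GAL4-UAS reporter; 24 h compound exposure. Reporter mRNA measured by RT-PCR, FAM labelling, HpaI digestion and capillary electrophoresis; gain-of-signal versus DMSO.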

Test [16] is described as follows: ATG_M_06_TRANS: Attagene TRANS-FACTORIAL HepG2 Assay for M06 Transcription Factor (Internal Marker) (AID 2282983; active means hit-call score of the fitted dose curve at least 0.9, where 1 is the maximum;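 further: reporter transcript level by RT-PCR then capillary electrophoresis fluorescence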). Particulars: HepG2 Attagene TRANS M06 internal marker reporter. The method in brief:
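HepG2 cells transiently transfected with multiplexed GAL4-UAS reporter transcription units; after 24 h compound exposure, reporter mRNA measured by RT-PCR, FAM-labelled primer extension, HpaI digestion and capillary electrophoresis. Gain-of-signal fitted versus DMSO baseline; background control readout.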

Test [17] addresses Nuclear receptor subfamily 4 group A member 2 (Homo sapiens) (UniProt P43354). As to the kind of experiment: ATG_NURR1_TRANS: Attagene TRANS-FACTORIAL HepG2 Assay for human Nuclear Receptor Related Protein 1 (NURR1) (AID 2282985; active means hit-call score of the fitted dose curve at least 0.9, where 1 is the maximum). Particulars: HepG2 Attagene TRANS reporter, mRNA readout. Put shortly:
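Cells: HepG2, transiently transfected. Exposure: 24 h. Detection: fluorescence of labelled RT-PCR products separated by capillary electrophoresis; upward fit versus DMSO.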

Test [18] can be described thus: ATG_NFI_CIS: Attagene CIS-FACTORIAL HepG2 Assay for human Nuclear Factor I (NFI) (AID 2282989). Particulars: HepG2 cis-regulatory reporter, NFI response element transcription; actives raise or lower the signal. The method in brief: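 Transfected HepG2 liver cells, exposed 24 h, supplied total RNA for oligo(dT) reverse transcription and reporter-specific PCR. Labelled, HpaI-cut fragments were sized by capillary electrophoresis; DMSO set the baseline for bidirectional fitting.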

Records with an inconclusive call do not appear. Active and inactive are the calls of the source. How the source made its calls, unless noted: active means hit-call score of the fitted dose curve at least 0.9, where 1 is the maximum; inactive means score below 0.9.

As usually defined, the AC50 is the midpoint of the concentration-response curve, whichever way the signal moves.

Glucocorticoid receptor (Homo sapiens), sequence (P04150 whole entry, looked up, the tested form may be a part): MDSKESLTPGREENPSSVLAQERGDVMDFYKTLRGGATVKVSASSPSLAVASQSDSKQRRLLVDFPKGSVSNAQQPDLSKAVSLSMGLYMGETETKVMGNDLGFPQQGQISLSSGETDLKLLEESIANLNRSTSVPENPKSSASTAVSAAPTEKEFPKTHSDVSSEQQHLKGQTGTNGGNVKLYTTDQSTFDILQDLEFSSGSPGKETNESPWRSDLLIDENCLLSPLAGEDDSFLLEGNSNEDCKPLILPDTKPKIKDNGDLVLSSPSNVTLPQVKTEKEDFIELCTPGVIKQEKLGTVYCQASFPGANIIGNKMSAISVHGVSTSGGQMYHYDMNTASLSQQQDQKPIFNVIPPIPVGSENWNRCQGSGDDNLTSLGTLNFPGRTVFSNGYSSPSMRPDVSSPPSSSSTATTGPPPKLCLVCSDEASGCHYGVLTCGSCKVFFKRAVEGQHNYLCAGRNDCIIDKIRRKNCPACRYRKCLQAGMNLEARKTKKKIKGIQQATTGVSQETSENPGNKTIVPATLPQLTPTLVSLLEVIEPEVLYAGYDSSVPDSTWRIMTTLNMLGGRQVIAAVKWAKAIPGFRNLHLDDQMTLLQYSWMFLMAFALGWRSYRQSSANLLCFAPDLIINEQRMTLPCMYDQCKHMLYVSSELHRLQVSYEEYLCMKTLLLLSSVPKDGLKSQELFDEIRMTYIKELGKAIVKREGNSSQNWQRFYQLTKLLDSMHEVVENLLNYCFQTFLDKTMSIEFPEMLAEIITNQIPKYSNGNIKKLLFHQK
Myc proto-oncogene protein (Homo sapiens), sequence (P01106 whole entry, looked up): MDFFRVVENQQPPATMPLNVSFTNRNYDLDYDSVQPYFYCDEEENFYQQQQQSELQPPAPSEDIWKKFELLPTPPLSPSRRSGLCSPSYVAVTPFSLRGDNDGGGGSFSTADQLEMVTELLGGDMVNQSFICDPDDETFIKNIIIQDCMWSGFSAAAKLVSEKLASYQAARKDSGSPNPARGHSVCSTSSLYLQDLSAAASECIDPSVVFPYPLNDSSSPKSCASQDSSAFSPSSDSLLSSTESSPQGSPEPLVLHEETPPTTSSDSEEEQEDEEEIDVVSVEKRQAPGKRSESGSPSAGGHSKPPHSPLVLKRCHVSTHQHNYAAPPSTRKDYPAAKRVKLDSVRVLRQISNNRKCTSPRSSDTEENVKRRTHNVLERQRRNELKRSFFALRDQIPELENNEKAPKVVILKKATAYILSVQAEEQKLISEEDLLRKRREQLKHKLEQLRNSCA
Hepatocyte nuclear factor 4-alpha (Homo sapiens), sequence (P41235 whole entry, looked up): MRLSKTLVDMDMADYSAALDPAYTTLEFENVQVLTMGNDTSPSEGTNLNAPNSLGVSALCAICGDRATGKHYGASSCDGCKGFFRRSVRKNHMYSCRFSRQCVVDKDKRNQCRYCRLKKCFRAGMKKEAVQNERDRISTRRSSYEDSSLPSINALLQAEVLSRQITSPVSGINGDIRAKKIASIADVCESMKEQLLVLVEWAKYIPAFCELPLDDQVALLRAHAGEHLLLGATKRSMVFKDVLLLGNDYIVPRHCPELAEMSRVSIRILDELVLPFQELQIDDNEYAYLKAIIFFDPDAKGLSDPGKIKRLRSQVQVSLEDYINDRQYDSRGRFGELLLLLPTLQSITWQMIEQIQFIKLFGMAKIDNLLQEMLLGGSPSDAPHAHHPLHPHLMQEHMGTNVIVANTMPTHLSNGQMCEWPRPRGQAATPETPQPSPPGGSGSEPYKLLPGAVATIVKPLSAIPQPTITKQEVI
Oxysterols receptor LXR-beta (Homo sapiens), sequence (P55055 whole entry, looked up, the tested form may be a part): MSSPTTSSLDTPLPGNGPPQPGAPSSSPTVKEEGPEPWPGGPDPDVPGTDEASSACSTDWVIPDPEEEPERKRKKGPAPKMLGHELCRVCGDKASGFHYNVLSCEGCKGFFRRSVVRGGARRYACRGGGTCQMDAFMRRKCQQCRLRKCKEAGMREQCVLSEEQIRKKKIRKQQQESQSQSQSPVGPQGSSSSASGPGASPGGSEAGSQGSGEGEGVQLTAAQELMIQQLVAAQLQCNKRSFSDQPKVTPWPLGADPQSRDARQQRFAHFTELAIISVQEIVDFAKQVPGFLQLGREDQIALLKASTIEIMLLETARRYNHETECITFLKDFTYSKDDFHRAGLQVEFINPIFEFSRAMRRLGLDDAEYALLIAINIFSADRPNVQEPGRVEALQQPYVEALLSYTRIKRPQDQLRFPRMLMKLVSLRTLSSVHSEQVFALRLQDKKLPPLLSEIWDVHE
Bile acid receptor (Homo sapiens), sequence (Q96RI1 whole entry, looked up, the tested form may be a part): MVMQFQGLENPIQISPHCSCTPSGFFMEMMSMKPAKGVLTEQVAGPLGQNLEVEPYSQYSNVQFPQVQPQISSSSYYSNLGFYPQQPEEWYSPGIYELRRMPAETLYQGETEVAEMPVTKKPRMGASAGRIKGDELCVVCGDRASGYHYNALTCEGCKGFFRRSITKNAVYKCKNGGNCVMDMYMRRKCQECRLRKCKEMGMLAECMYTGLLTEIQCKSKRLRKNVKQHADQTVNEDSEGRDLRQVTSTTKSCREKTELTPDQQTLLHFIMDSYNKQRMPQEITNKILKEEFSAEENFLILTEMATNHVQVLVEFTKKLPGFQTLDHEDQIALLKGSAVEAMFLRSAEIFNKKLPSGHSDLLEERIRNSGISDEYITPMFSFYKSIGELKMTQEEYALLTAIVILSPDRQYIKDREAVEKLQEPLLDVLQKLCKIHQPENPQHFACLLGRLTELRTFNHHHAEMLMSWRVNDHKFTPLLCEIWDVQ

With `CC(C)(C)C(=O)C(Oc1ccc(Cl)cc1)n1cncn1` (stereo unspecified), the compound was classed as inactive in test [1], in [2], in test [3], in test [4], in test [5] and in [6]. Further, the compound was called inactive in [7], in test [8], in test [9], in [12], in [13] and in test [14]. Also, the AC50 in test [10] is 20.3 µM (active); in test [11], 19.4 µM (active).

`CS(=O)(=O)c1ccc(C(=O)C2C(=O)CCCC2=O)c([N+](=O)[O-])c1`: the compound was called inactive in test [1], in test [15], in test [2], in test [3], in [4] and in test [16]. Further, the call in [5], in [17], in test [6], in test [7], in test [18] and in [8] was inactive. Also, the compound was called inactive in [10], in test [11], in test [12], in [13] and in test [14].

`COc1cc(Cl)c(OC)cc1Cl`: the compound was classed as inactive in [1], in [2], in test [3], in test [4], in test [16] and in test [5]. The result in test [6], in test [7], in test [18], in test [8], in [10] and in test [11] was inactive. The compound was classed as inactive in test [12], in [13] and in [14].

Turning to `CCCCOCN(C(=O)CCl)c1c(CC)cccc1CC`, the result in test [1], in [15], in test [2], in test [3], in [4] and in test [5] was inactive. Further, the call in [17], in test [7], in [8], in test [9], in [11] and in test [12] was inactive. Further, the AC50 was 0.547 µM (active) in test [10], 16 µM (active) in test [13] and 31.2 µM (active) in [14].
